# Assay results from the supplement of paper PMC3545927.
# The list shows a part of the results. How many sequences the whole screen found active is unknown.
# B1: HC693 (peptide)
# chain: CAAAQTFLATAGNASASA
# B2: HC2480 (peptide)
# chain: CACTPCSAHLAGNASASA
# B3: HC469 (peptide)
# chain: CAHYPCTINYAGNASASA
# B4: HC1736 (peptide)
# chain: CAMEECSGHLAGNASASA
# B5: HC2008 (peptide)
# chain: CAVWCCSMSYAGNASASA
# B6: FS-234 (peptide)
# chain: CAEQRRRRRQAGNASASA
# B7: FS-181 (peptide)
# chain: CANMWRCPRQAGNASASA
# B8: FS-801 (peptide)
# chain: CAIFRRRPRQAGNASASA
# B9: FS-1012 (peptide)
# chain: CAIGGRFDRQAGNASASA
# B10: FS-787 (peptide)
# chain: CAGREERRRQAGNASASA
# B11: FS-1860 (peptide)
# chain: CARLRKCVEQAGNASASA
# B12: FS-1415 (peptide)
# chain: CASPQRRRRQAGNASASA
# B13: FS-1623 (peptide)
# chain: CACLRRRRRQAGNASASA
# B14: HC2552 (peptide)
# chain: CASTPCSAELAGNASASA
# B15: HC2276 (peptide)
# chain: CAGLEVVTSTAGNASASA
# B16: HC823 (peptide)
# chain: CASILGIGTVAGNASASA
# B17: HC676 (peptide)
# chain: CAAYAQQTRGAGNASASA
# B18: HC756 (peptide)
# chain: CAKAVDFIPVAGNASASA
# B19: FS-570 (peptide)
# chain: CATPQRLRRQAGNASASA
# B20: HC933 (peptide)
# chain: CATPGLPVCQAGNASASA
# B21: HC2247 (peptide)
# chain: CAEVVTSTWFAGNASASA
# B22: FS-1701 (peptide)
# chain: CARFLRHTGRAGNASASA
# B23: FS-1121 (peptide)
# chain: CAETRRERRRAGNASASA
# B24: FS-1155 (peptide)
# chain: CAREQRERRRAGNASASA
# B25: FS-361 (peptide)
# chain: CALRRRLKRRAGNASASA
# Biological target: furin, P09958
# Sequence (P09958 whole entry): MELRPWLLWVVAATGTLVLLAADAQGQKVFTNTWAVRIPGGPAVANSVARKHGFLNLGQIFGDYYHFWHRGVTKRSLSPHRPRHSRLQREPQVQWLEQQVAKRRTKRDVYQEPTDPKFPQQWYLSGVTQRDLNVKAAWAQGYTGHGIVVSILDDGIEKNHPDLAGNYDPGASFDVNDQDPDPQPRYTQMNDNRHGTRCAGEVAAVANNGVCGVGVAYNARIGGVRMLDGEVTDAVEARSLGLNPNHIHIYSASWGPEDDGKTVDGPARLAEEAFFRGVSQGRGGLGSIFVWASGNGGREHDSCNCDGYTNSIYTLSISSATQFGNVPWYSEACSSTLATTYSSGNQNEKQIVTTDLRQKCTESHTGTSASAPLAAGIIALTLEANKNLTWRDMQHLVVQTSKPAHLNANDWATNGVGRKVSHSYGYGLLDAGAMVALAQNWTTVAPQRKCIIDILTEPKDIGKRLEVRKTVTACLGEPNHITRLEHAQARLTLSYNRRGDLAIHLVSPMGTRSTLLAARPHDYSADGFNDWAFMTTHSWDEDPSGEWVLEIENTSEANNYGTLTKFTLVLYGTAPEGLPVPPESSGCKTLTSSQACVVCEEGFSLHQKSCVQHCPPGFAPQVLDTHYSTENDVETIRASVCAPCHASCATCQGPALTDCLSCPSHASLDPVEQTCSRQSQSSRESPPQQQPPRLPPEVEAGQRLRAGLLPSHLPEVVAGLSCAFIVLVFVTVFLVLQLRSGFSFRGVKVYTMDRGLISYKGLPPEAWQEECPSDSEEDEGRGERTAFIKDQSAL
# Experiment: furin cleavage Z-score vs untreated control; higher = more cleavage, active = 3.5 or more, inactive = 1 or less, 8 variable residues between constant flanks
# Summary of the method: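 Sequencing of released DNA, tagged with adapters by PCR, gave read counts used as abundance. That DNA was freed when purified furin cut N-terminally bead-bound 8-mer peptides fused to a cDNA oligonucleotide, in 0.01 ml reactions at 1:10 enzyme:substrate in 50 mM HEPES pH 7.5 with CaCl2 and NaCl, lasting 7.5, 15 or 30 min. The cleavage Z-score was the lowess-adjusted log count versus furin-free reactions, scaled by median absolute deviation.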
Sequence,furin cleavage Z-score (7.5 min),furin cleavage Z-score (15 min),furin cleavage Z-score (30 min)
B1,-1.34 (inactive),-1.47 (inactive),-1.85 (inactive)
B2,2.02,1.15,0.414 (inactive)
B3,-0.918 (inactive),-0.579 (inactive),0.122 (inactive)
B4,-0.517 (inactive),-0.79 (inactive),1.12
B5,1.84,-0.334 (inactive),1.13
B6,8.68 (active),6.63 (active),6.29 (active)
B7,1.61,-1.4 (inactive),-1.2 (inactive)
B8,5.14 (active),4.22 (active),2.76
B9,-1.34 (inactive),2.43,1.03
B10,-0.438 (inactive),-0.529 (inactive),0.464 (inactive)
B11,-0.549 (inactive),0.53 (inactive),1.14
B12,7.36 (active),8.25 (active),6.4 (active)
B13,8.28 (active),7.74 (active),5.47 (active)
B14,-0.156 (inactive),0.767 (inactive),0.789 (inactive)
B15,1.36,-0.694 (inactive),-0.958 (inactive)
B16,-0.809 (inactive),0.141 (inactive),-0.562 (inactive)
B17,0.0125 (inactive),0.047 (inactive),1.9
B18,-0.823 (inactive),-0.464 (inactive),-0.656 (inactive)
B19,7.8 (active),8.92 (active),4.33 (active)
B20,0.0348 (inactive),-0.269 (inactive),0.151 (inactive)
B21,-0.0997 (inactive),1.76,0.942 (inactive)
B22,2.28,1.08,0.702 (inactive)
B23,3.87 (active),4.13 (active),4.7 (active)
B24,0.997 (inactive),2.01,2.01
B25,7.56 (active),7.31 (active),5.73 (active)
